The source of these data is PubChem BioAssay AID1347417 (National Center for Advancing Translational Sciences (NCATS), 2020).

The whole screen tested about 120,000 compounds, of which about 5,300 (4.4%) were called active. Entries that show only a call come without a potency. Not shown: some 22% with an inconclusive outcome. Only a selection was taken, and actives are over-represented in it overall. Values without a mark were called inactive. Calls come from the whole dose curve; as a rule, active = well fitted inhibition curve with a large enough effect; inconclusive = small, poorly fitted or top-dose-only effect; inactive = no such curve, though single readings can be large or run the other way.
Potency is the fitted concentration of half-maximal effect.

A short description of the test: qHTS Primary assay for Inhibitors of Plasmodium falciparum Dd2 growth in vitro. Note: nearly all actives have a fitted effect of over 65% in size. The following applies: P. falciparum Dd2 growth, SYBR Green, 72 h; series mostly up to 28.9 µM. An outline of the steps:
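Readout: SYBR Green fluorescence, 485 nm excitation, 535 nm emission, after ~16 h lysis at 37C. Before that, Dd2-infected red cells (2.5% hematocrit) grew 72 h with compound, 29 uM top final concentration.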
Take `COC[C@@H]1CN(S(=O)(=O)c2cccc(F)c2)C[C@H]1c1ccncc1`: the Potency result was “inactive”.

As to `O=C(c1ccccn1)N1CCC(N(C(=O)NCCc2ccccc2)C2CCOCC2)CC1`, the Potency entry is “inactive”.

`OC[C@@H]1CN(Cc2cccnc2)C[C@H]1c1ccncc1`: the Potency entry is “inactive”.

In the case of `COc1ccccc1Nc1cnc2ccc(-c3ccc(OC)c(OC)c3)nn12`, the Potency is 1.12 µM (active).

For `CN(C)c1ccc2ncc(Nc3ccccc3F)n2n1`, the Potency result was “inactive”.

For `COc1ccc(-c2ccc3ncc(Nc4ccc(C(F)(F)F)cc4)n3n2)cn1`, the Potency result was “inactive”.

For `CC(=O)N1CCN(Cc2cc(F)ccc2Cl)CC(O)C1` (configuration not stated), the Potency entry is “inactive”.

For `CN(Cc1ccccc1)C(=O)C1CCCN(c2cnn(Cc3ccccc3)c(=O)c2)C1` (configuration not stated), the Potency result was “inactive”.

In the case of `COc1cccc([C@H]2CN(c3cc(C)nc(N)n3)[C@@H]3C4CCN(CC4)[C@H]23)c1`, the Potency was 11.2 µM (active).

For the molecule `COc1ccc([C@@H]2CN(C(=O)c3c(C)noc3C)[C@@H]3C4CCN(CC4)[C@@H]32)cc1`, the Potency result was “inactive”.

As to `Cc1ccc([C@@H]2CN(Cc3ncc[nH]3)[C@@H]3C4CCN(CC4)[C@@H]32)cc1`, the Potency entry is “inactive”.

Regarding `O=C(Cn1nc2c(cc1=O)CCCC2)NC1CCN(C(=O)c2cc3ccccc3[nH]2)CC1`, the Potency entry is “inactive”.

As to `C[C@@H]1CN(C(=O)c2ccsc2)C[C@H]1c1nc(-c2ccncc2)no1`, the Potency entry is “inactive”.

With `COc1ccc(CN2CCC3(Cc4ccccc4CNC3=O)C2)cc1OC` (configuration not stated), the Potency entry was “inactive”.

For `O=C1NCc2ccccc2CC12CCCN(Cc1ccc(F)cc1O)C2` (configuration not stated), the Potency is 4.47 µM (active).

Take `O=C1NCc2ccccc2CC12CCCN(CC1CCCCC1)C2` (configuration not stated): the Potency entry was “inactive”.

On to `CCOc1cc(C2C(C(=O)Nc3ccc(OC)cc3)=C(C)Nc3nc(SC)nn32)ccc1O` (configuration not stated), for which the Potency entry was “inactive”.

Take `CCOc1ccc(C2C(C(=O)Nc3ccc(Cl)cc3)=C(C)Nc3nc(C(F)(F)F)nn32)cc1` (configuration not stated): the Potency was 2.82 µM (active).

For `CCOc1ccccc1NC(=O)C1=C(C)Nc2ncnn2C1c1ccc(NC(C)=O)cc1` (configuration not stated), the Potency result is “inactive”.

As to `COc1ccc(C2Cn3nnc(-c4noc(-c5ccccc5)n4)c3CO2)cc1` (configuration not stated), the Potency result is “inactive”.

`COc1ccccc1-c1cc(C(F)(F)F)nc(S(=O)(=O)CCCC(=O)Nc2ccc(F)cc2F)n1`: the Potency is 8.91 µM (active).

For the molecule `CCc1nc(-c2ccc(OC3CCN(C(=O)Cc4c[nH]c5ccccc45)C3)cc2)no1` (configuration not stated), the activity, negative = inhibition was 2.05% [at 5.79 µM].

As for `CC(C)c1nc(-c2ccc(OC3CCN(C(=O)CCc4nc5ccccc5[nH]4)C3)cc2)no1` (configuration not stated), the Potency was 1.26 µM (active).

For the molecule `COc1ccc(-c2cc(CC3(N(Cc4ccc(CO)o4)Cc4ccc(CO)o4)COC3)no2)cc1`, the Potency entry is “inactive”.

For `Cc1ccc(CN2CCCN(Cc3ccncc3)C(c3ccccc3)CC(=O)NCC2)s1` (configuration not stated), the Potency was 1 µM (active).

Regarding `CCOCCCNC(=O)N1C[C@@H](Oc2cccnc2)C[C@@H]1C(=O)N1CCOCC1`, the Potency result was “inactive”.

Turning to `COc1ccc(N2CC(C(=O)N3CCSCC3)CC2=O)cc1Cl` (configuration not stated), the Potency result is “inactive”.

With `CCN(Cc1ccccc1)C(=O)CCS(=O)(=O)c1ccc2c(c1)oc(=O)n2C`, the Potency result was “inactive”.

On to `CSc1oc(-c2cccs2)nc1S(=O)(=O)c1ccc(Br)cc1`, for which the Potency entry is “inactive”.

With `CO[C@H]1[C@H](NC(=O)c2cnc3ccccc3c2)c2ccccc2C12CCNCC2`, the Potency result is “inactive”.

On to `O=C(c1ccc(Cl)cc1)N1CCn2c(nn(-c3ccncc3)c2=O)C1`, for which the Potency result was “inactive”.

With `O=C(C1CCN(c2nc(-c3ccccc3)nc3c2CCC3)CC1)N1CCC[C@H]1CO`, the Potency is 8.91 µM (active).

Regarding `COc1ccc(Cl)cc1NC(=O)CSc1nc2ccccc2c2nc(-c3ccccc3)nn12`, the Potency result was “inactive”.

Regarding `NC(=O)c1ccc(NC(=O)C2CC(=O)N(c3n[nH]c4cccc(F)c34)C2)cc1` (configuration not stated), the Potency entry is “inactive”.

`CCOC(=O)c1ccc(NC(=O)Cn2ccn3nc(-c4ccccc4)c(CO)c3c2=O)cc1`: the Potency entry is “inactive”.

Regarding `COc1ccc(-c2nc(C3CC3)nc3c2CCN([S+](=O)([O-])c2ccccc2)CC3)cc1`, the Potency was 7.94 µM (active).

For `Cc1ccc(Cc2ccccc2C(=O)N2C[C@@H](CN(C)CCO)[C@@H](CO)C2)cc1`, the Potency result was “inactive”.

As for `COc1ccc(Cl)cc1S(=O)(=O)N1CCCC(CNC(=O)c2ccco2)C1` (configuration not stated), the Potency entry is “inactive”.

For the molecule `COc1ccc(-c2nc(C(C)C)nc3c2CCN([S+](=O)([O-])c2cccc(C(F)(F)F)c2)CC3)cc1`, the Potency was 7.08 µM (active).

As to `Cc1cccc(NC(c2cccc(F)c2)c2ccc3ccc(C)nc3c2O)n1` (configuration not stated), the Potency is 6.31 µM (active).

As for `Cc1cccc(C)c1NC(=O)Cn1ccn2nc(-c3ccccc3)c(CO)c2c1=O`, the Potency entry was “inactive”.

For `CN1c2cc(C(=O)Nc3ccc(Cl)cc3)ccc2C(=O)N2CCCCCC21` (configuration not stated), the Potency result is “inactive”.

Turning to `N#Cc1cccc(C(=O)NC2CCN(c3cc(-c4ccc(Cl)cc4)[nH]n3)C2)c1` (configuration not stated), the Potency result was “inactive”.

On to `COC1C(=O)N(CC2CC2)C12CCN(C(=O)NC1CCCCC1)CC2` (configuration not stated), for which the Potency entry was “inactive”.

Take `Cc1cccc(-c2nc3cnccn3c2NCCC(=O)N2CCCCCC2)c1`: the Potency result was “inactive”.

Regarding `CCOc1ccc(C(=O)N2CCN(CCc3ccccn3)CC2)cc1`, the Potency is 2.82 µM (active).

Regarding `COc1ccc(S(=O)(=O)c2c(Nc3cccc(Cl)c3)sc(C(=O)c3ccccc3)c2N)cc1`, the Potency was 8.91 µM (active).

Regarding `Cc1ccc(C(=O)NC[C@H]2C[C@@H]3CCN2C[C@@H]3c2cc(-c3ccco3)nc(C)n2)cc1`, the Potency is 3.55 µM (active).

`CCC(CC)C(=O)N1CC(C(=O)N(C)C)C2(CCOCC2)C1` (configuration not stated): the Potency result was “inactive”.

For the molecule `CC(=O)N1Cc2ccccc2CC2(CCCN(Cc3ccncc3)C2)C1` (configuration not stated), the Potency entry is “inactive”.

On to `Cc1ccc(Nc2nnc(-c3ccc(C)c(S(=O)(=O)N4CCCCC4)c3)c3ccccc23)cc1`, for which the Potency result is “inactive”.

Turning to `CCOc1ccc(C(=O)N2CCCC(c3noc(COC)n3)C2)cc1` (configuration not stated), the Potency result was “inactive”.

As for `O=C(NCc1cccnc1)C1CCN(c2nc(-c3ccccc3)nc3c2CCC3)CC1`, the Potency entry was “inactive”.

In the case of `C[S+](=O)([O-])N1CCC(Cn2ccc3c(N4CCOCC4)nc(-c4cccc(O)c4)cc32)CC1`, the Potency entry is “inactive”.

Turning to `CCOC(=O)c1c(NC(=O)/C=C/c2ccc(OC)cc2)sc2c1CCC(C)C2` (configuration not stated), the Potency result is “inactive”.

As to `COC(=O)c1ccc(NC(=O)c2cc(S(=O)(=O)N3CCC(C)CC3)cn2C)cc1`, the Potency entry is “inactive”.

For `COc1ccc(-c2cc(N3CCC(NC(=O)c4ccc5c(c4)OCO5)CC3)n[nH]2)cc1`, the Potency entry was “inactive”.

`CC1=NOC2(CCN(Cc3c[nH]c4ccccc34)CC2)C1`: the Potency entry was “inactive”.

Take `COc1cc2nc(NCC(C)c3ccccc3)n3nc(-c4ccccc4)nc3c2cc1OC` (configuration not stated): the Potency was 3.55 µM (active).

For `COc1ccc(-c2cc(N3CCC(NC(=O)c4cccc(C)c4)CC3)n[nH]2)cc1`, the Potency result was “inactive”.

For `COc1ccccc1-c1cc([C@H]2CN3CC[C@H]2C[C@@H]3CNC(=O)c2ccco2)nc(C)n1`, the Potency was 10 µM (active).

Consider `CCc1nc2c(c(-c3ccc(OC)cc3)n1)CCN(CC1CCCCC1)CC2`, for which the Potency entry was “inactive”.

Turning to `CC(C)c1ccc(NC(=O)Cn2c3ncccc3c(=O)n2-c2ccccc2)cc1`, the Potency result was “inactive”.

Turning to `CCOC(=O)c1c(NC(=O)c2ccc(S(=O)(=O)N(CC)CC)cc2)sc2c1CCCCC2`, the Potency result is “inactive”.

`Cc1ccc(S(=O)(=O)NC[C@H]2C[C@@H]3CCN2C[C@@H]3CN2CCN(c3ncccn3)CC2)cc1`: the Potency entry is “inactive”.

Take `COC(=O)C1=C(C)N=C2SC=C(CC(=O)NCc3ccco3)N2C1c1cccc(F)c1` (configuration not stated): the Potency entry was “inactive”.

As for `CCOC(=O)c1ccc(N2C(=O)c3n[nH]c(C)c3C2c2ccc(O)c(OC)c2)cc1` (configuration not stated), the Potency entry is “inactive”.

Take `COCCN1CCCCCC(O)c2cc(C(=O)Nc3cccc(OC)c3)ccc21` (configuration not stated): the Potency result is “inactive”.

`CN1CCc2c([nH]c3ccccc23)C12CCN(C(=O)c1nccc3ccccc13)CC2`: the Potency entry was “inactive”.

Regarding `COC[C@@H]1[C@H](NC(=O)C2CCN(C(=O)c3ccncc3)CC2)[C@@H]2CCO[C@H]12`, the Potency entry is “inactive”.

As for `COCCNS(=O)(=O)c1cc(-c2nn3c(C)nnc3c3ccccc23)ccc1C`, the Potency entry was “inactive”.

Consider `COc1ccc(-c2nc(C(C)C)nc3c2CCN(C(=O)Cc2ccccn2)CC3)cc1`, for which the Potency entry is “inactive”.

With `COc1cc2c(cc1Oc1cccc(N(C)C)c1)NC(=O)C21CCN(c2cnccn2)CC1`, the Potency was 0.891 µM (active).

With `O=C1CO[C@H]2CN(C3CCC3)C[C@H]2N1Cc1ccc(OC(F)(F)F)cc1`, the Potency was 10 µM (active).

`COC(=O)c1c(NC(=O)c2ccccc2)c2cc(NC(C)C)cnc2n1CC1CCCO1` (configuration not stated): the Potency entry was “inactive”.

Take `COc1ccc(CN2CCOc3nc(-c4cc(F)cc(OC)c4)ncc3C2=O)cc1`: the Potency entry is “inactive”.

As to `Cc1cccc(C(=O)Nc2ccc(-c3nc4ccccc4s3)c(C)c2)c1`, the Potency result is “inactive”.

In the case of `COc1ccc2[nH]c3c(c2c1)CCNC31CCN(C(=O)c2ccnn2C)CC1`, the Potency result was “inactive”.

As for `COC(=O)C1=C(C)N=C2SC=C(CC(=O)NCCC(C)C)N2C1c1ccccc1Cl` (configuration not stated), the Potency entry is “inactive”.

On to `CC(C)(C)c1ccnc(N[C@H]2CO[C@H]3[C@@H]2OC[C@H]3OC(=O)Nc2cccc(C(F)(F)F)c2)n1`, for which the Potency result was “inactive”.

Take `O=C(NC1CCCc2c1[nH]c1ccc(F)cc21)c1n[nH]c2c1CCCC2` (configuration not stated): the Potency result is “inactive”.

For `CCC(CC)c1cc([C@H]2CN3CC[C@H]2C[C@@H]3CNC(=O)NCc2ccccc2)nc(-c2ccncc2)n1`, the Potency was 0.631 µM (active).

For the molecule `COCC(=O)N(C1CCOCC1)C1CCN(S(=O)(=O)c2ccccc2C)CC1`, the Potency entry was “inactive”.

Consider `Cc1ccc(-c2nc(N3CCOCC3)cc3c2CN(Cc2cnn(C)c2)C3=O)cn1`, for which the Potency result was “inactive”.

`C=CCNC(=O)N1CC[C@H]2CC(=O)N(c3ccccc3)CC[C@H]2C1`: the Potency result was “inactive”.

As for `O=C(CN1CCCC1=O)NC1CCCc2nc(-c3ccccc3)ncc21` (configuration not stated), the Potency entry is “inactive”.

In the case of `Cc1ccc(-c2nc(S(=O)(=O)c3ccc(C)cc3)c(N3CCCCCC3)o2)cc1`, the Potency entry is “inactive”.

On to `Fc1ccc(OCc2nc(C3CCNCC3)no2)cc1`, for which the Potency result is “inactive”.

For `CCOc1ccccc1NC(=O)N1CCC(n2c(C)cnc2-c2cccnc2)CC1`, the Potency result was “inactive”.

For `CN(Cc1cccnc1)c1nc2c(c(=O)[nH]1)CCN(Cc1cc(F)ccc1F)CC2`, the activity, negative = inhibition was 14.7% [at 5.79 µM].

For the molecule `Cc1nn(-c2ccccc2)c(C)c1CC(=O)NC1CCCc2c1[nH]c1ccccc21` (configuration not stated), the Potency result is “inactive”.

For `Cn1cc(CNC(=O)C[C@@H]2C[C@H]3O[C@H](CNC4CCCC4)[C@@H](O)[C@H]3O2)cn1`, the Potency entry is “inactive”.
